Inconclusive results are not listed. Entries that show only a call come without a potency. Activity calls are given as the source filed them. Calls follow the shape of the dose curve; as a rule, active = well fitted inhibition curve with a large enough effect; inconclusive = small, poorly fitted or top-dose-only effect; inactive = flat fitted curve, though single readings scatter.
Test system: NIH3T3
Assay: qHTS assay to identify novel small-molecules to repurpose for Merkel cell carcinoma treatment (AID 1296009); also: nearly all actives have a fitted effect of over 60% in size
Settings: MCC and control cell lines, CellTiter-Glo viability, 72 h; series mostly up to 44.8 µM
Source text: MCC is a rare and aggressive neuroendocrine skin cancer with limited treatment options. Approximately 80% of MCCs have the Merkel cell polyomavirus (MCPyV) DNA integrated into the host genome (virus-positive: VP-MCC) and viral oncogenes drive oncogenesis. The remaining MCCs are virus-negative (VN-MCC) and are caused by UV mutagenesis. To identify novel treatments for VP-MCC and/or VN-MCC we screened three VP-MCC cell lines (WAGA, MKL-1, MKL-2), three VN-MCC cell lines (MCC-13, MCC-26, UISO), and four immortalized, non-transformed control cell lines (HaCaT, HEK293T, CRL7250, NIH-3T3) against ~2,400 compounds in the NCGC Pharmaceutical Collection (NPC) and ~1,900 compounds in the Mechanism Interrogation PlatE (MiPE). Using cell viability as a readout (CellTiter-Glo assay) we found both overlapping and distinct drugs that can be repurposed for the treatment of VP-MCC and VN-MCC.
A high-throughput screen was conducted in 1536-well white flat bottom plates (Corning) on a Kalypsys robotic system. Cell lines WAGA, MKL-1, MKL-2, MCC-13, MCC-26, UISO, HaCaT, HEK293T, CRL7250, and NIH-3T3 were screened against 2 small molecule annotated drug libraries NPC and MIPE in dose response (8 and 11 pt. respectively) measuring cell viability after 72 hours of incubation. […] A 1,536 pintool (Kalypsys) was used to transfer 23 nL of compound in DMSO to the 1,536-well assay plates. After 72 hr incubation at 37 degree celsius, 2.5 uL of CellTiter-Glo (Promega) was dispensed into each well using a BiorapTR. Plates were incubated at room temperature for 10 min, transferred to a ViewLux (PerkinElmer) and the luminescence was recorded using an exposure time of 2 seconds. Relative luminescence units (RLUs) were normalized to in-plate controls (no cells as a positive (cytotoxicity) control, DMSO as negative control) and the normalized data was processed using NCATS in-house software.
Potency is read from the fitted curve at half-maximal effect.

How did the “outcome” value turn out when `COC(=O)c1ccc2c(c1)[nH]c1ncnc(NCCCN3CCCCC3)c12` was run?
Its value is “inactive”.

For `CC1(C)C2CCC(CO[C@@H]3O[C@H](CO[C@@H]4OC[C@](O)(CO)[C@H]4O)[C@@H](O)[C@H](O)[C@H]3O)C1C2` (stereo not given in full), which “outcome” value is on record?
The value was “inactive [at 17.4 µM]”.

With `COc1ccccc1N1CCN(CC(C(=O)NC(C)(C)C)c2ccccc2)CC1` (stereo not given) as the compound, how does the “outcome” value read?
The value was “inactive”.

With `Nc1nc2c(nc(Br)n2[C@@H]2O[C@@H]3COP(=O)(O)O[C@H]3[C@H]2O)c(=O)[nH]1` as the compound, how does the “outcome” value read?
Its value is “inactive”.

`CCC[C@@]1(CCc2ccccc2)CC(O)=C([C@H](CC)c2cccc(NS(=O)(=O)c3ccc(C(F)(F)F)cn3)c2)C(=O)O1` was tested. Which “outcome” value did it give?
The value was “inactive”.

`CCc1c(Cl)c(O)c(Cl)c(O)c1C(=O)O[C@H]1[C@H](O)[C@H](OC)[C@H](OC/C2=C\C=C\C[C@H](O)/C(C)=C\[C@H](CC)[C@@H](O[C@@H]3OC(C)(C)[C@@H](OC(=O)C(C)C)[C@H](O)[C@@H]3O)/C(C)=C/C(C)=C/C[C@@H]([C@@H](C)O)OC2=O)O[C@@H]1C` was tested. Which “outcome” value did it give?
Its value is “inactive [at 17.4 µM]”.

With `O=C(N[C@H]1CCN(C(=O)c2cc(C(F)(F)F)cc(C(F)(F)F)c2)[C@H](Cc2ccc(Cl)cc2)C1)c1ccnc2ccccc12` as the compound, how does the “outcome” value read?
The value was “inactive [at 17.4 µM]”.

For `CN(C)C(CCOc1cccc2ccccc12)c1ccccc1` (stereo not given), which “outcome” value is on record?
Its value is “inactive”.

`COC(=O)c1cc2c(C(F)(F)F)cc(-c3ccccc3)cc2n1O` was tested. Which “outcome” value did it give?
Its value is “inactive”.

For `CC[C@@H](C)Nc1cc(C(=O)NC2CC3CC[C@@H](C2)N3c2ccc(C(=O)C3CC3)cn2)c(C)cc1C(N)=O` (stereo not given in full), which Potency is on record?
Its Potency is 184 nM (active).

`C[C@@H]1CN(CC(=O)N2CC(C)(C)c3ncc(Cc4ccc(F)cc4)cc32)[C@@H](CN2CCOC[C@H]2C)CN1` was tested. Which “outcome” value did it give?
The value was “inactive”.

How did the “outcome” value turn out when `Cn1nc(C(C)(C)C)cc1C(=O)N[C@@H](Cc1cccc(Cl)c1)C(=O)NCC#N` was run?
The value was “inactive”.

`CC(C)c1c(O)ccc2c1CC[C@H]1C(C)(C)CCC[C@]21C` was tested. Which “outcome” value did it give?
The value was “inactive”.

How did the “outcome” value turn out when `CN(C)CCOc1cc(NS(=O)(=O)c2c(Cl)cc(C(F)(F)F)cc2Cl)ccc1Cl` was run?
The value was “inactive”.

For `COc1cc2ncc(-c3ccccc3)nc2cc1OC`, which “outcome” value is on record?
The value was “inactive”.

With `CO[C@H]1[C@@H](O)[C@H](O[C@H]2CC[C@@]3(C)C(CCC4C3CC[C@]35COC6(COC(=O)C6)C3CCC45O)C2)O[C@@H](C)[C@@H]1OC1OC(CO)C(OC2OC(CO)C(O)C(O)C2O)C(O)C1O` (stereo not given in full) as the compound, how does the outcome read?
Its outcome is “inactive [at 9.27 µM]”.

Which “outcome” value does the source give for `CCN1CCC[C@@H]1CNC(=O)c1ccc2c(c1)NC(=O)c1cccc(C)c1S2` here?
The value was “inactive”.

With `CCC(C)C(=O)OC12C(OC(C)=O)C(C)C3(O)C(C=C(CO)CC4(O)C(=O)C(C)=CC43)C1C2(C)C` (stereo not given) as the compound, how does the “outcome” value read?
The value was “inactive [at 17.4 µM]”.

`C=C1CCN([C@H](C)[C@](O)(Cn2cncn2)c2ccc(F)cc2F)CC1` was tested. Which “outcome” value did it give?
Its value is “inactive”.

With `COC(=O)CC(O)CC(O)/C=C/c1c(C)ccc2c1C(OC(C)=O)CC(C)C2` (stereo not given) as the compound, how does the “outcome” value read?
The value was “inactive”.

For `O=C(/C=C/c1ccccc1O)O[C@@H]1O[C@H](CO)[C@@H](O)[C@H](O)[C@H]1O`, which “outcome” value is on record?
The value was “inactive”.

With `CCC(=O)N1CCOc2c(cc(-c3ccc(OC)c(OC)c3)cc2OC[C@H]2CCCN(C)C2)C1` as the compound, how does the “outcome” value read?
Its value is “inactive”.

With `CC(=O)C1=C(O)C=C2Oc3c(C(C)=O)c(O)c(C)c(O)c3[C@]2(C)C1=O` as the compound, how does the “outcome” value read?
Its value is “inactive”.

`O=C(Nc1ncc([N+](=O)[O-])s1)c1ccccc1O` was tested. Which “outcome” value did it give?
The value was “inactive”.

`COC(=O)N1CC2(CC2)C[C@H](C(=O)NO)[C@H]1C(=O)N1CCN(c2ccccc2)CC1` was tested. Which “outcome” value did it give?
The value was “inactive”.

With `CC[C@H](C)/C=C(C)/C=C/C1=CC2=C(Cl)C(=O)[C@](C)(O)[C@H](OC(C)=O)[C@H]2CO1` as the compound, how does the “outcome” value read?
The value was “inactive”.

With `CCOC(=O)CCNc1cc(N2CCc3ccccc3CC2)nc(-c2cccnc2)n1` as the compound, how does the “outcome” value read?
Its value is “inactive”.

Which “outcome” value does the source give for `O=C(Nc1ccccc1C(=O)Nc1ccc(CCO)cc1)c1ccc([N+](=O)[O-])cc1` here?
Its value is “inactive”.

`COc1cc(F)c(C(C)C)cc1-c1ccc(C(F)(F)F)cc1CN1C(=O)OC(c2cc(C(F)(F)F)cc(C(F)(F)F)c2)C1C` (stereo not given) was tested. Which “outcome” value did it give?
The value was “inactive”.

With `C=C(C(=O)OC)[C@@H]1CC=C2C=CC(=O)[C@H](C)[C@@]2(C)C1` as the compound, how does the “outcome” value read?
Its value is “inactive”.

How did the “outcome” value turn out when `C=C1CC[C@@H]2[C@](C)(CO)[C@H](O)CC[C@@]2(C)[C@@H]1CC(O)C1=CCOC1=O` (stereo not given in full) was run?
Its value is “inactive”.

For `O=C([C@@H](Cc1cccc(C(F)(F)F)c1)NS(=O)(=O)c1cc(F)c2c(c1)CCNC2)N1CCCC1`, which “outcome” value is on record?
Its value is “inactive”.

How did the “outcome” value turn out when `O=C(c1ccccn1)N(Cc1cccs1)C1(C(=O)NC2CCCCC2)CCCCC1` was run?
Its value is “inactive”.

For `CCCCOC(=O)NS(=O)(=O)c1sc(CC(C)C)cc1-c1ccc(Cn2ccnc2)cc1`, which “outcome” value is on record?
The value was “inactive”.

With `C[C@@]12C(=O)N(c3ccc(C(=O)Nc4cccc5cccnc45)cc3)C(=O)[C@@H]1[C@@H]1C=C[C@H]2C1` as the compound, how does the “outcome” value read?
Its value is “inactive”.

How did the “outcome” value turn out when `Fc1ccc2c(CCNCc3cccc(OCC(F)(F)C(F)F)c3)c[nH]c2c1` was run?
Its value is “inactive”.

With `Cc1ccc(NC(=O)c2ccc(CN3CCNCC3)cc2)cc1Nc1nccc(-c2cccnc2)n1` as the compound, how does the “outcome” value read?
Its value is “inactive”.

How did the “outcome” value turn out when `CCCn1cc2c(nc(NC(=O)Nc3ccc(OC)cc3)n3nc(-c4ccco4)nc23)n1` was run?
Its value is “inactive”.

For `COc1ccc2cc(-c3cc(-c4cc(Cl)cc(Cl)c4)nn3C(C)c3ccc(C(=O)NCCC(=O)O)cc3)ccc2c1` (stereo not given), which “outcome” value is on record?
The value was “inactive”.

How did the “outcome” value turn out when `CC1CCCC(O)CCC/C=C/c2cc(OS(=O)(=O)O)cc(O)c2C(=O)O1` (stereo not given) was run?
The value was “inactive”.
